We go through eight molecules from PubChem BioAssay (Tox21).

A number with no mark means an inactive call. Inconclusive results are not listed. Active and inactive are the calls of the source. Unless noted, the call rests on the fitted dose curve; in most records, active means well fitted curve in the direction sought with a large enough effect in the repeat runs; inconclusive means weak or mixed curves; inactive means no such curve, though single readings can be large; an effect the other way counts as inactive or inconclusive.

Test [1] is described as follows: qHTS assay to identify small molecule agonists of the hypoxia (HIF-1) signaling pathway (AID 1224846; active means well fitted activation curve with a large enough effect in the signal ratio in the repeat runs, not every such curve was filed as active; the % refers to the signal ratio). The essentials:
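Compounds added to ME-180 cells carrying hypoxia-response-element beta-lactamase reporter (0.5% dialyzed FBS, 5 h preplating), 17 h at 37C; agonist activity detected by CCF4-AM B/G FRET read-out.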

A short description of test [2]: qHTS assay to identify small molecule agonists of H2AX - cell viability counter screen (AID 1224847; calls by dose curve; further: nearly all actives have a fitted effect of over 30% in size; further: potency means the concentration at half of the fitted maximal effect). In outline:
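Wild-type CHO-K1 cells (10% FBS medium) were plated overnight at 37C, exposed to compounds at 15 concentrations for 3 hr at 37C (0.76% DMSO final), and viability was read as CellTiter-Glo luminescence after 30 min at room temperature.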

The nature of test [3]: qHTS RealTime-Glo MT Cell Viability Assay in HepG2 cells - 24 hour (AID 1224867). Further: nearly all actives have a fitted effect of over 50% in size. The essentials: (§1)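 Compound treatment began 5 h after plating HepG2 cells (600/well) with NanoLuc luciferase and prosubstrate. Plates stayed at 37 C for 40 h; luminescence was captured at six time points, 0 h through 40 h.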
The nature of test [4]: qHTS RealTime-Glo MT Cell Viability Assay in HEK293 cells - 32 hour (AID 1224868). Further: top concentration of the series differs between compounds; nearly all actives have a fitted effect of over 50% in size. The essentials:
(§2)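 Quantitative high-throughput screen of the Tox21 10K library in HEK293: cells and RealTime-Glo reagents plated together, compound added at 5 h, luminescence monitored through 40 h at 37 C.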

Test [5] can be described thus: A CellTox Green Cytotoxicity Assay to monitor cytotoxicity in HEK293 cells - 0 hour (AID 1224869). Further: nearly all actives have a fitted effect of over 50% in size. In outline:
(§3)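 Fluorescence from a DNA-binding dye excluded by viable cells was measured repeatedly in the same HEK293 wells (600 cells/well) during continuous compound exposure at 37 C. Each assay gives one read point: 0, 8, 16, 24, 32 or 40 h.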

Test [6] is described as follows: qHTS RealTime-Glo MT Cell Viability Assay in HepG2 cells - 40 hour (AID 1224870). Further: nearly all actives have a fitted effect of over 50% in size. In outline:
(§4)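 HepG2 cells mixed with RealTime-Glo MT reagents (NanoLuc plus cell-permeant prosubstrate) were seeded at 600 cells/well, incubated 5 h at 37 C/5% CO2, then pinned with compounds in DMSO; nonlytic luminescence tracked viability during 40 h treatment.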

A short description of test [7]: A CellTox Green Cytotoxicity Assay to monitor cytotoxicity in HEK293 cells - 40 hour (AID 1224871). Further: nearly all actives have a fitted effect of over 45% in size. In outline: as §3
Test [8] is described as follows: qHTS RealTime-Glo MT Cell Viability Assay in HEK293 cells - 16 hour (AID 1224872). The essentials: as §2
The nature of test [9]: qHTS RealTime-Glo MT Cell Viability Assay in HepG2 cells - 8 hour (AID 1224873). Further: nearly all actives have a fitted effect of over 55% in size. The essentials:
as §4

The nature of test [10]: qHTS RealTime-Glo MT Cell Viability Assay in HEK293 cells - 40 hour (AID 1224874). Further: nearly all actives have a fitted effect of over 50% in size. To be noted: RealTime-Glo luminescence; max response: stronger effect = lower value. The essentials: (§5)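 Luminescence, which tracks viable cell number through reduction of the prosubstrate to a NanoLuc substrate, was read over continuous 37 C culture. Cells (600/well) were premixed with reagent and rested 5 h before 23 nL of compound in DMSO was pinned.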

A short description of test [11]: A CellTox Green Cytotoxicity Assay to monitor cytotoxicity in HEK293 cells - 24 hour (AID 1224875). Further: nearly all actives have a fitted effect of over 45% in size. The essentials:
as §3

The nature of test [12]: A CellTox Green Cytotoxicity Assay to monitor cytotoxicity in HepG2 cells - 16 hour (AID 1224876). Further: nearly all actives have a fitted effect of over 45% in size. In outline: (§6)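 Real-time cytotoxicity: fluorescence of a cell-impermeant cyanine dye binding DNA of dead HepG2 cells, measured repeatedly (0–40 h) during compound exposure at 37 C. Cells seeded 600/well with reagent, dosed after 5 h.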
Test [13] can be described thus: qHTS RealTime-Glo MT Cell Viability Assay in HepG2 cells - 32 hour (AID 1224877). Further: nearly all actives have a fitted effect of over 55% in size. In outline:
as §1

Test [14] can be described thus: A CellTox Green Cytotoxicity Assay to monitor cytotoxicity in HepG2 cells - 24 hour (AID 1224878). Further: nearly all actives have a fitted effect of over 45% in size. In outline:
as §6

The nature of test [15]: A CellTox Green Cytotoxicity Assay to monitor cytotoxicity in HepG2 cells - 40 hour (AID 1224879). Further: nearly all actives have a fitted effect of over 40% in size. In outline:
as §6

Test [16] can be described thus: qHTS RealTime-Glo MT Cell Viability Assay in HEK293 cells - 0 hour (AID 1224880). In outline: as §5
Test [17] is described as follows: A CellTox Green Cytotoxicity Assay to monitor cytotoxicity in HEK293 cells - 32 hour (AID 1224881). Further: nearly all actives have a fitted effect of over 40% in size. The essentials: as §3
Test [18] is described as follows: A CellTox Green Cytotoxicity Assay to monitor cytotoxicity in HepG2 cells - 0 hour (AID 1224882). Further: nearly all actives have a fitted effect of over 35% in size. In outline:
as §6

Test [19] in a line: qHTS assay to identify small molecule agonists of the estrogen related receptor (ERR) signaling pathway from Tox21 library (AID 1224849; calls by dose curve; further: nearly all actives have a fitted effect of over 15% in size). The following applies: ERR reporter cell line, ONE-Glo luciferase, 18 h; at 92.4 µM (top of the series) unless noted. In outline: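 Luminescent agonist read-out (One-Glo, 30-minute room-temperature incubation) following 18-hour compound treatment at 37 C of the ERR cell line, which had been plated 6 hours before dosing.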
On the % scale 0 is the no-effect control and ±100 the full control effect.

As for `Fc1cccc(Cl)c1CCl`, the molecule was classed as inactive in test [1]. The Potency result in [2], in test [3], in [4], in test [5], in test [6] and in test [7] was “inactive” in each case. Also, the Potency entry in test [8], in [9], in test [11], in [12], in [13] and in test [14] was “inactive” in each case. Besides, the Potency result in test [15], in test [16], in [17] and in test [18] was “inactive” each time. For the same molecule, the max response in test [10] was -1.59%.
For the molecule `Nc1ccc(Cl)cc1C(=O)c1ccccc1`, the molecule was called inactive in [1]. Also, the Potency in test [2] was 101 µM (active). In addition, the activity change, positive = activation in [19] is 3.06%. Besides, the Potency entry in test [3], in test [5], in [6], in test [9], in test [12] and in [14] was “inactive” in each case. For the same molecule, the Potency result in test [15], in [16] and in test [18] was “inactive” each time.
For `Cn1[nH]nnc1=S`, the molecule was classed as inactive in [1]. Besides, the Potency result in test [2], in test [3], in test [4], in test [5], in test [6] and in [7] was “inactive” throughout. The Potency result in test [8], in [9], in test [11], in [12], in test [13] and in test [14] was “inactive” throughout. The Potency entry in test [15], in test [16] and in test [17] was “inactive” each time. Besides, in test [10], the max response was 4.93%.
Consider `Cc1cccc(OP(=O)(Oc2cccc(C)c2)Oc2cccc(C)c2)c1`, for which the molecule was called inactive in test [1]. In addition, the Potency result in test [2], in test [3], in test [4], in test [5], in test [6] and in [7] was “inactive” in each case. Moreover, the Potency entry in test [8], in test [9], in test [11], in test [12], in test [13] and in test [14] was “inactive” in each case. Besides, the Potency entry in test [15], in test [16], in [17] and in test [18] was “inactive” each time. In addition, the max response in [10] was 5.97%.
As to `BrC(Br)Br`, the molecule was called inactive in test [1]. The Potency result in test [2], in test [3], in test [4], in test [6], in test [7] and in [8] was “inactive” throughout. In addition, the Potency entry in test [9], in [11], in [12], in [13], in [14] and in [15] was “inactive” throughout. Besides, the Potency result in [16], in test [17] and in test [18] was “inactive” in each case. The activity change, positive = activation in [19] was 0.336%. Moreover, the max response in test [10] was 17.3%.
For the molecule `ClC1=C(Cl)[C@]2(Cl)[C@@H]3[C@@H](Cl)[C@H](Cl)C[C@@H]3[C@@]1(Cl)C2(Cl)Cl`, in test [1], the result was inactive. The Potency result in [2], in test [3], in test [4], in test [6], in test [8] and in test [9] was “inactive” throughout. Besides, the Potency result in test [12], in test [13], in [14], in test [15], in test [16] and in test [18] was “inactive” in each case. Also, in test [19], the activity change, positive = activation is -5.06%. Moreover, the max response in [10] was 7.93%.
Consider `CCOc1cc(C(C)(C)C)ccc1C1COC(c2c(F)cccc2F)=N1` (stereo unspecified), for which, in test [1], the call was inactive. Besides, the Potency in test [2] was 30.7 µM (active). Besides, the activity change, positive = activation in [19] was -39.5% [at 42.5 µM]. The Potency result in test [3], in test [5], in [6], in [7], in test [9] and in test [11] was “inactive” throughout. The Potency result in test [12], in test [13], in test [14], in [15] and in [16] was “inactive” in each case.
As to `CCC(C)c1cc(C(C)(C)C)cc(-n2nc3ccccc3n2)c1O` (stereo unspecified), the molecule was classed as inactive in test [1]. The Potency entry in test [2], in [3], in test [4], in test [5], in [6] and in test [7] was “inactive” in each case. The Potency result in test [8], in [9], in [11], in [12], in test [13] and in test [14] was “inactive” in each case. Also, the Potency result in test [15], in test [16], in test [17] and in [18] was “inactive” throughout. The activity change, positive = activation in test [19] was -0.703% [at 42.5 µM]. Further, the max response in test [10] is 9.2%.
